# In PubChem BioAssay:
# Activity calls are given as the source filed them.
# Experiment: plasmodial surface anion channel blockers, osmotic lysis – cell-based, P. falciparum Indochina, OD700, 18 h, primary screen (AID 1157)
# Details: P. falciparum Indochina infected erythrocytes, osmotic lysis OD700, 18 h; higher = more signal, called active from +8 up or from −8 down
row,Structure (SMILES),z-score
1,COc1cc(CO)cc(I)c1O[C@H]1C=C(C(=O)NCCO)C[C@@H](N(CC2CCCCC2)C(=O)c2cc3ccccc3oc2=O)[C@@H]1O,0.207 (inactive)
2,C=C(CCCC)/C(=C/C[C@@H](OC(=O)c1ccncc1)c1cccc(OCCO)c1)c1cc(C(=O)OC)ccc1OC,1.26 (inactive)
3,C=CCC(OC(C)=O)[C@@H]1[C@@H](N(Cc2ccc(-c3ccccc3)cc2)C(=O)c2ccc(-c3ccccc3)cc2)c2cc(OCCCO)ccc2N1C(=O)Cc1ccc(OC)cc1 (some centres undefined),-0.184 (inactive)
4,CC(=O)NCCCC[C@@H]1NC(=O)[C@H]2C[C@@H](C(=O)NCCCCCCN(C)C)[C@@H](c3ccc(O)cc3)N2C1=O,0.0071 (inactive)
5,Cc1ccc(S[C@]2(C(=O)NC(C)C)CC(=O)N(C3Cc4ccccc4C3)[C@@H]2c2ccc(CO)cc2)cc1,-1.88 (inactive)
6,Cc1ccc(N2C(=O)c3ccccc3[C@](C)(C(=O)NCC(C)C)[C@@H]2c2ccc(CO)cc2)nc1,0.937 (inactive)
7,[N-]=[N+]=NCc1ccccc1C[C@]1(C(=O)N2CCCCC2)N=C(c2ccc(OCCCO)cc2)O[C@H]1c1ccccc1CN=[N+]=[N-],1.16 (inactive)
8,C=C(CCCC)/C(=C/C[C@H](OC(=O)c1ccncc1)c1cccc(OCCO)c1)c1cc(C(=O)OC)ccc1OC,-0.403 (inactive)
9,O=C(CS)NCCCCCCNC(=O)[C@@H]1C[C@@H]2C(=O)N[C@@H](Cc3ccccc3)C(=O)N2[C@@H]1c1ccc(O)cc1,0.595 (inactive)
10,C=C(CCCC)C(=O)CC[C@@H](OC(=O)c1cccnc1)c1cccc(OCCO)c1,1.14 (inactive)
11,COc1ccc([C@H]2C[C@H]3C(Br)=C[C@]2(OC)C(=O)[C@]32CO2)cc1,-0.21 (inactive)
12,C=C(C(=O)CC[C@H](OC(=O)c1ccccc1-c1ccccc1C(=O)O)c1ccc(CO)o1)C(C)C,0.233 (inactive)
13,COC(=O)c1ccc(C#CC(NP(=O)(c2ccccc2)c2ccccc2)c2ccccc2)cc1 (centres undefined),0.936 (inactive)
14,CCOC(=O)C1=CC[C@@H](c2ccc(-c3ccc(OCc4ccccc4)cc3)c(OC)c2)N(S(=O)(=O)c2ccc(C)cc2)[C@H]1c1ccccc1,1.22 (inactive)
15,CC(c1ccccc1)C(O)C1C=CC2C(=O)N(C)C(=O)C2N1N(c1ccccc1)c1ccccc1 (centres undefined),0.777 (inactive)
16,C=C[C@H](OC)[C@@H](OC(=O)Nc1ccc(SC)cc1)c1ccc(O)c(F)c1,-0.016 (inactive)
17,C=C(CCCC)C(=O)CC[C@@H](OC(C)=O)c1ccccc1OCCO,0.7 (inactive)

row,Structure (SMILES),z-score
1,CC(=O)NCCCC[C@@H]1NC(=O)[C@H]2C[C@@H](C(=O)NCCCCCCN(C)C)[C@@H](c3cccc(OCCO)c3)N2C1=O,0.376 (inactive)
2,CCCC=C(CCC)[C@@H](NS(=O)(=O)c1cccc(C(F)(F)F)c1)c1ccc(C(=O)OC)cc1,-1.41 (inactive)
3,O=C(NCc1ccccc1)[C@@]1(Cc2ccccc2)COC(c2ccc(OCCCO)cc2)=N1,3.89 (inactive)
4,[N-]=[N+]=NCc1ccccc1[C@H]1OC(c2ccc(OCCCO)cc2)=N[C@@]1(Cc1ccccc1N=[N+]=[N-])C(=O)NCc1ccccc1,1.99 (inactive)
5,NC(=O)NCC#Cc1ccc2c(c1)[C@]1(C(=O)N2)[C@H](C(=O)N2CCCCCCC2)[C@H]2C(=O)O[C@H](c3ccccc3)[C@H](c3ccccc3)N2[C@@H]1c1ccccc1OCCO,0.148 (inactive)
6,C#CCNC(/C=C/c1ccccc1)CO (centres undefined),0.0834 (inactive)
7,O=C1C2C=CC(C(O)C(c3ccccc3)c3ccccc3)N(Nc3ccc([N+](=O)[O-])cc3)C2C(=O)N1c1ccccc1 (centres undefined),1.29 (inactive)
8,C=C(CCCC)/C(=C/C[C@@H](OC(=O)c1ccncc1)c1ccc(CO)o1)c1cnc2ccccc2c1,0.0867 (inactive)
9,CCc1cccc(NC(=O)O[C@H]2[C@H](OC(=O)Nc3ccccc3)[C@@H](OC(=O)Nc3ccccc3)[C@@H](OC)O[C@@H]2CO)c1,0.667 (inactive)
10,C=CC[C@]1(C(=O)N2CCCCC2)N=C(c2ccc(OCCCO)cc2)O[C@H]1c1ccccc1N=[N+]=[N-],8.93 (active)
11,C#C[C@H](O[Si](C#Cc1ccccc1)(C(C)C)C(C)C)c1ccccc1,0.234 (inactive)
12,CCOC(=O)C1=CC[C@@H](c2ccccc2)N(S(=O)(=O)c2ccc(C)cc2)[C@H]1C,0.215 (inactive)
13,O=C(N1CCCCC1)[C@@]1(CCS(=O)(=O)c2ccccc2)N=C(c2ccc(OCCCO)cc2)O[C@H]1c1ccccc1,4.24 (inactive)
14,CC(C)(C)OC(=O)CC[C@]1(C(=O)N2CCCCC2)N=C(c2ccc(OCCCO)cc2)O[C@H]1c1ccccc1,-0.186 (inactive)
15,N#Cc1ccc(NN2C(C(O)CCc3ccccc3)C=CC3C(=O)N(c4ccccc4)C(=O)C32)cc1 (centres undefined),-0.864 (inactive)
16,Cc1ccc(S[C@]2(C(=O)NC3CC3)CC(=O)N(Cc3cc(C(F)(F)F)cc(C(F)(F)F)c3)[C@@H]2c2ccc(CO)cc2)cc1,-1.95 (inactive)
17,Cc1ccc(S(=O)(=O)N2[C@@H](c3ccccc3)C(C(=O)O)=CC[C@H]2c2ccccc2)cc1,0.83 (inactive)
